# According to PubChem BioAssay AID504339 (National Center for Advancing Translational Sciences (NCATS), 2011):
# Out of some 390,000 compounds screened, about 17,000 (4.4%) were called active. Not shown: some 8% with an inconclusive outcome. The sample as a whole holds a higher share of actives than the screen did. Unmarked numbers belong to inactive results. Calls follow the shape of the dose curve; as a rule, active = well fitted inhibition curve with a large enough effect; inconclusive = small, poorly fitted or top-dose-only effect; inactive = no such curve, though single readings can be large or run the other way.
# Biological target: Lysine-specific demethylase 4A (Homo sapiens) (UniProt O75164)
# Sequence (O75164 whole entry, looked up, the tested form may be a part): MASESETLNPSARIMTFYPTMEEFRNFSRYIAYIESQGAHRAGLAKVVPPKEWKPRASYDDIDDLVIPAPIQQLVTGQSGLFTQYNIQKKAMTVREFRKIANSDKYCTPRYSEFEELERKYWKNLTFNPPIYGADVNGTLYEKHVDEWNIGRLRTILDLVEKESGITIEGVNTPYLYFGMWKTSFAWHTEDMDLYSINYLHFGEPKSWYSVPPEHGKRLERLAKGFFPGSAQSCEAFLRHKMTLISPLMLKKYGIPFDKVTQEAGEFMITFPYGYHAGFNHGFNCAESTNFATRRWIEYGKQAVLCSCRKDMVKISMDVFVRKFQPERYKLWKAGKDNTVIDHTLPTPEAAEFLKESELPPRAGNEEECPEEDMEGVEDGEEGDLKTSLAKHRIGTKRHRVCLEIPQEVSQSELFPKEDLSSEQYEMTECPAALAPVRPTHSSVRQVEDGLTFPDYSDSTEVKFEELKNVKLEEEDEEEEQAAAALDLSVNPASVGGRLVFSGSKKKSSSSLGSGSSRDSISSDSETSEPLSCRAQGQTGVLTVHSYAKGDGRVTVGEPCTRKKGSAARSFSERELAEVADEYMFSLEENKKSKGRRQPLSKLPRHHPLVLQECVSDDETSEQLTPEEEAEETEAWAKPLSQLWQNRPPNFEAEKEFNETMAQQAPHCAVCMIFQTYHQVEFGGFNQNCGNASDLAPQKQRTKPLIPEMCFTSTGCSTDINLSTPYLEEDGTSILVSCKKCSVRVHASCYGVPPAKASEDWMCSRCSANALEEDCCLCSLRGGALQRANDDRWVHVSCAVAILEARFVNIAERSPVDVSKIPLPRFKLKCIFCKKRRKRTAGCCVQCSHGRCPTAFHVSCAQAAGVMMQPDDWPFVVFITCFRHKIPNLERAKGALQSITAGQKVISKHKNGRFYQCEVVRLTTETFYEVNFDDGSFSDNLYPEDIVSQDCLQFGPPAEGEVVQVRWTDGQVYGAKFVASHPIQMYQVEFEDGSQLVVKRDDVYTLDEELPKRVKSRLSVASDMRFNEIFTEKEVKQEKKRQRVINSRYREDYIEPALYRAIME
# Assay: qHTS Assay for Inhibitors of JMJD2A-Tudor Domain; also: nearly all actives have a fitted effect of over 50% in size
# Conditions: AlphaScreen JMJD2A-Tudor / H3K4me3 peptide binding; series mostly up to 114 µM; activity change, negative = inhibition: at the top concentration
# % is scaled to controls: 0 for no effect and ±100 for the full control effect; potency is read from the fitted curve at half-maximal effect.
Compound,"activity change, negative = inhibition [%]",Potency
O=c1n(Cc2cccc(C(F)(F)F)c2)c2ccccc2c2nc(-c3ccccc3)nn12,-7.28,
Cc1cccc(OCCSc2nc3ccc(NC(=O)COc4ccccc4C)cc3s2)c1,2.32,
Cc1ccc(S(=O)(=O)N2CCN(c3nc(-n4cnc5ccccc54)nc4ccccc34)CC2)cc1,-23.4,
Brc1cccc(-c2nnn3c2nc(NC2CCCCC2)c2ccccc23)c1,21.2,
c1ccc2c(C[n+]3csc4ccccc43)cccc2c1,,17.8 µM (active)
COc1ccc(-c2cc(C(=O)N3CCN(Cc4ccc5c(c4)OCO5)CC3)on2)cc1OC,,20 µM (active)
COc1ccc(NS(=O)(=O)c2cc(NC(=O)/C=C/c3cc(OC)c(OC)c(OC)c3)ccc2N2CCCCC2)cc1,-34.4,
O=C(CNc1ccc(F)cc1F)NC(=O)NCc1ccco1,-32.2,
CCOc1cccc(/C=N/N2C(=O)CSC2=S)c1O,,20 µM (active)
CCOc1ccc(CNC(=O)C2CCN(c3nnc(-n4cccc4CNc4ccc(C)cc4)s3)CC2)cc1OC,0.364,
COC(=O)c1ccccc1NS(=O)(=O)c1ccc2c(c1)CCCN2C(C)=O,-8.33,
CCN(CCCNC(=O)c1cc2c(=O)n(CC)c3ccccc3c2s1)Cc1ccccc1,-17.2,
COc1ccccc1N1CCN(Cc2ccc(OC)c3ccccc23)CC1,,3.16 µM (active)
CCCCCn1c(=O)[nH]c2cc(C(=O)Nc3ccc(F)cc3)ccc2c1=O,-2.39,
O=C(NNC(=O)c1ccc(Cl)nc1)c1ccc(Br)cc1,-14.5,
Cc1nc(N2CCOCC2)c2c(C(=O)NCc3cccc(Cl)c3)c(C)oc2n1,6.15,
O=C(CN1CCCCCC1)Nc1c(Cl)cc(Cl)cc1Cl,-3.93,
O=C(NCC(c1cccnc1)N1CCc2ccccc21)c1cccc(C(F)(F)F)c1 (centres undefined),-7.89,
Cc1ccc(NC(=S)N(CCCN2CCCC2)Cc2cccn2Cc2ccc(Cl)cc2)cc1,,50.1 µM (active)
O=C(NNC(=O)c1ccc(-c2ccccc2)cc1)Nc1ccccc1,-2.1,
CSc1nn(Cc2cccc(C)c2)c(N)c1S(=O)(=O)c1ccccc1,-14.6,
CCc1ccccc1NC(=O)CSc1nc(C)c(C(=O)Nc2ccccc2)c(-c2ccc(Cl)cc2)c1C#N,-16.3,
CCOc1ccc(Nc2nc(Cl)nc(N3CCN(c4ccc(OC)cc4)CC3)n2)cc1,,44.7 µM (active)
O=C(Nc1nc(-c2ccco2)c(-c2ccco2)s1)c1ccco1,,50.1 µM (active)
O=C(NC1=CC(=O)c2ccccc2C1=O)c1ccccc1,,20 µM (active)

Compound,"activity change, negative = inhibition [%]",Potency
O=C(NCCNc1ccccc1[N+](=O)[O-])c1ccccc1F,-9.86,
CCCCOC(=O)CSc1ncnc2sc3c(c12)CCC(C)C3 (centres undefined),67.1,
COc1ccc(OCc2n[nH]c(=S)n2N)cc1,,3.98 µM (active)
COc1ccc(C(F)(F)F)cc1NC(=O)c1sc2nc(-c3cccs3)ccc2c1N,-4.5,
COc1ccc(/C=C2/C(=O)N(c3ccccc3)N=C2C)c(OC)c1,,15.8 µM (active)
COc1cc(NC(=O)Cn2c(=O)n(Cc3ccco3)c(=O)c3oc4ccccc4c32)cc(OC)c1,-12.1,
O=C(NCc1ccc2c(c1)CCN2C(=O)c1ccccc1)Nc1cc(F)ccc1F,-25.3,
O=[N+]([O-])c1ccccc1OCCCCN1CCCCC1,-20.3,
COc1ccc(Cc2nnc(N/N=C/c3ccccc3O)[nH]c2=O)cc1OC,,28.2 µM (active)
COc1ccc(S(=O)(=O)NCc2ccc(C(=O)N(C)Cc3ccco3)cc2)cc1,-22,
OC(COc1ccccc1)CN1CCN(c2cccc(Cl)c2)CC1 (centres undefined),-26.4,
CSc1nc(Nc2ccc(F)cc2)cc(-c2ccccc2)n1,43.4,
Cc1cc2oc(C(=O)N(Cc3ccc(Cl)cc3)Cc3ccco3)c(C)c2cc1Cl,-4.86,
Cc1ccc2nc(/C(C#N)=C/c3ccc(-c4ccc(C(=O)OC(C)C)cc4)o3)[nH]c2c1,-5.6,
Cc1oc(-c2cccc(Cl)c2)[n+]([O-])c1C,,79.4 µM (active)
CC(C)(C)NS(=O)(=O)c1ccc(NC(=O)NC2CCCCC2)cc1,-9.35,
O=C(CCC(=O)N/N=C/c1ccc(Br)o1)N/N=C/c1ccc(Br)o1,-12.7,
COCCNC(=O)CSc1c(C)cnc2c1c(=O)n(C)c(=O)n2C,-4.22,
C#CCOCCOCCOCCNc1nc(N2CCN(C(=O)[C@H](Cc3ccc(O)cc3)n3cc(C(N)CC(C)C)nn3)CC2)nc(N2CCN(C(=O)[C@H](CCC(=O)O)n3cc(C(N)[C@H](C)CC)nn3)CC2)n1 (some centres undefined),,44.7 µM (active)
COC(=O)c1ccccc1NC(=O)C(Cc1ccccc1)N1Cc2ccccc2C1=O (centres undefined),-12.9,
Cc1ccc(CCNC(=O)c2ccc(CS(=O)(=O)Cc3cccc(C)c3)o2)cc1,-25.1,
COc1ccc(/C=C/c2nc(C#N)c(NCc3ccc(F)cc3)o2)cc1OC,-17.6,
Cc1ccc(OCCOCCOc2ccc(Br)cc2/C=N\NC(=O)c2ccncc2)cc1,-16.9,
COc1ccc(OC)c(NC(=O)Cn2c(=O)n(Cc3ccccc3)c(=O)c3ccccc32)c1,-19.8,
